Values joined by “and” are separate entries in the source; they are usually repeats but may differ in a detail not shown here. Equal entries are not always repeated.
How the values were obtained:
Type in all cases: functional
[1] = biological target: Solute carrier family 2, facilitated glucose transporter member 1 (Homo sapiens) (UniProt P11166); assay: ST_JUDE_LEISH: Cytotoxicity at 2uM final concentration against transgenic Leishmania Mexicana promastigotes LmGLUT1 that are glucose transport deficient and complemented with the human glucose transporter GLUT1. Activity is measured by DNA content using SYBR green in vitro
Solute carrier family 2, facilitated glucose transporter member 1 (Homo sapiens), sequence (P11166 whole entry): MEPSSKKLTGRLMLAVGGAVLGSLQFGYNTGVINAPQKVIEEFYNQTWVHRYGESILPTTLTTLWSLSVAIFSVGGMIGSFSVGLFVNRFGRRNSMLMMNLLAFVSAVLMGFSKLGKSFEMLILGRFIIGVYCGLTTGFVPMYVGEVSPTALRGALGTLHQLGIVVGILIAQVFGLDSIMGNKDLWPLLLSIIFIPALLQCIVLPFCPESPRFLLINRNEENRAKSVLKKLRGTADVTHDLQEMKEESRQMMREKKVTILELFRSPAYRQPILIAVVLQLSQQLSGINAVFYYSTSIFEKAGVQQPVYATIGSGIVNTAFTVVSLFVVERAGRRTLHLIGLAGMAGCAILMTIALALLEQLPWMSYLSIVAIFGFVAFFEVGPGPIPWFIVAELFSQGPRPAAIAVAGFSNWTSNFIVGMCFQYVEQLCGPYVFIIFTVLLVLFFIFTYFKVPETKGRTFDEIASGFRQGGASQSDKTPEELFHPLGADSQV

[2] = biological target: Hexose transporter 1 (Plasmodium falciparum) (UniProt O97467); assay: ST_JUDE_LEISH: Cytotoxicity at 2uM final concentration against transgenic Leishmania Mexicana promastigotes LmPfHT that are glucose transport deficient and complemented with the Plasmodium falciparum hexose transporter. Activity is measured by DNA content using SYBR green in vitro
[3] = biological target: Glucose transporter (Leishmania mexicana) (UniProt O61059); assay: ST_JUDE_LEISH: Cytotoxicity at 2uM final concentration against transgenic Leishmania Mexicana promastigotes LmGT2 that are glucose transport deficient and complemented with the L. Mexicana glucose transporter 2. Activity is measured by DNA content using SYBR green in vitro

Row | SMILES | inhibition [1] | inhibition [2] | inhibition [3]
1 | CCSc1ccccc1COc1c(C)nc(N)nc1N | 6.84% | 6.09% | 2.41%
2 | COc1nc(Nc2cccc(C)c2)nc(OC)n1 | -0.24% | 0.66% | 0.95%
3 | Cc1cccc2nc(-c3ccc(-c4cccc(CN5CCN(c6ccncc6)CC5)c4)cc3)[nH]c12 | 25.2% | 25.8% | 8.81%
4 | O=C(Nc1ccc(-c2csc(-c3nc4ccccc4[nH]3)c2)cc1)Nc1ccc(Cl)c(Cl)c1 | 1.35% | 1.35% | -1.48%
5 | Cc1cc(Nc2ccc(Oc3ccc(Cl)cc3)cc2)nc(N)n1 | 3.89% | 5.01% | 2.92%
6 | Cc1ncccc1C(=O)Nc1ccc(-c2cccc(-c3nc4cccc(C)c4[nH]3)c2)cc1 | 0.98% | 0.96% | 3.38%
7 | Cc1nc(C)c(CC(=O)Nc2ccc(-c3cccc(-c4nc5cccc(C)c5[nH]4)c3)cc2)s1 | 2.82% | 2.89% | 4.14%
8 | COc1ccc2nccc([C@@H](O)CN3CCC(NCc4nc5cc(F)ccc5o4)CC3)c2c1 | 8.07% | 6.24% | 1.01%
9 | CC(C)N1CCN(C(CN2CCN(CCCOc3ccc4nonc4c3)CC2)c2ccc(F)cc2)CC1 (stereo not given) | -0.47% | -1.18% | -1.91%
10 | NC(=O)c1cccc(Nc2nccc(Nc3ccc(Oc4cccc5ccccc45)cc3)n2)c1 | 7.84% | 7.66% | 1.31%
11 | COc1ccc(Nc2nc(=Nc3ccccc3)nc(NN=Cc3cc(Cl)ccc3O)[nH]2)cc1 | 1.37% | 2.04% | 1.08%
12 | CCNc1cc(C(=O)N[C@@H](Cc2ccccc2)[C@H](O)CNC2CC3CCC2C3)cc(N2CCCCS2(=O)=O)c1 (stereo not given in full) | 1.78% | 1.76% | -3.22%
13 | O=C(N[C@@H](CC1CCCCC1)C(=O)NCCN1CCCC1)c1ccc(O)c(-c2cccc(C(F)(F)F)c2)c1 | -0.44% | -0.43% | 0.16%
14 | NC1=NC(c2ccccc2)(c2cccc(O)c2)C(=O)N1CCCc1ccccc1 (stereo not given) | 10.4% and 2.82% | 10.4% and 1.45% | 6.85% and 0.63%
15 | CCOC(=O)c1c(-c2ccccc2)nc2c(sc3ccccc32)c1O | 5.5% | 5.15% | 5.35%
16 | Cc1cc(N/N=C/c2ccccc2[N+](=O)[O-])c2ccccc2n1 | 3.96% | 5.28% | 2.51%
17 | COCCNCc1ccc(-c2ccccc2CNC2CCN(Cc3ccccc3)CC2)cc1 | 1.97% | 2.36% | -0.28%
18 | CC(=O)Nc1cc(C(=O)Nc2cccc(-c3cccc(-c4nc5cc(C(F)(F)F)ccc5[nH]4)c3)c2)ccc1C | 7.57% | 6.52% | 1.84%
19 | Cn1cc(C2CCN(CCCCNC(=O)c3sc(-c4ccc(C(F)(F)F)cc4)nc3CO)CC2)c2ccccc21 | -3.34% | -1.85% | -0.2%
20 | O=C(Nc1cccc(CN2CCCN(CCc3ccccc3)CC2)c1)c1ccc(Cl)c(Cl)c1 | 8.79% | 8.5% | -3.05%
21 | CCc1ccc(S(=O)(=O)Nc2cccc(CCN3CCC(N4CCCCC4)CC3)c2)cc1 | 1.95% | 1.48% | -0.34%
22 | O=C(c1ccc(Cl)cc1Cl)N1CCCC(C(F)(F)F)C1 (stereo not given) | 8.69% | 11.4% | 10.3%
23 | O=C(/C=C/c1ccc(Cl)cc1)NCCCCCN1CCN(C(=O)Nc2ccc(Cl)c(C(F)(F)F)c2)CC1 | 4.45% | 5% | 3.42%
24 | O=C(c1cc2ccccc2o1)N1CCc2cc3nccc(N4CCN5CCC[C@H]5C4)c3cc21 | 3.95% | 4.36% | 6.35%

Row | SMILES | inhibition [1] | inhibition [2] | inhibition [3]
25 | O=C(Cc1c[nH]cn1)Nc1cccc(-c2cccc(-c3nc4cc(F)ccc4[nH]3)c2)c1 | -1.27% | -0.43% | -2.58%
26 | Cc1cccc2nc(-c3ccc(-c4ccc(CNCCN5CCNCC5)cc4)s3)[nH]c12 | 2.77% | 3.12% | 3.22%
27 | Cc1noc(-c2ccc(N3CCC(C(=O)N4CCN(C(C)C)CC4)CC3)cc2)n1 | 1.72% | 2.07% | 2%
28 | COc1cc(NC(=O)c2sc(-c3ccc(Cl)cc3)cc2NC(=O)c2cccnc2)ccc1OCCN1CCCC1 | 4.28% | 4.76% | 6.19%
29 | Nc1nc(N)c2c(ccc3c2ccn3CCCCO)n1 | 5.49% | 7.01% | 6.28%
30 | c1ccc(CCNCc2ccc(-c3ccc(CNCc4ccc5c(c4)OCO5)cc3)nc2)cc1 | 2.48% | -1.05% | 1.81%
31 | CCCCCCn1c(Sc2ccc(C#N)c([N+](=O)[O-])c2)nnc1-c1cc(OC)cc(OC)c1 | 5.8% | 6.04% | 4.53%
32 | COc1cc(NC2=C(c3ccccc3)C(=O)c3ccccc32)ccn1 | 4.66% | 2.03% | 1.41%
33 | Cc1noc(C)c1-c1ccc(C(=C2CCCCCCC2)c2ccc(O)cc2)cc1 | -4.06% | -2.9% | 5.39%
34 | C=CCOC(=O)N1CCC(CNCc2ccc(-c3cccc(-c4nc5ccccc5[nH]4)c3)cc2)C1 (stereo not given) | 3.24% | 1.73% | 3.33%
35 | COc1cc(Nc2ncc3c(C)nc(-c4cccc(Nc5ccc(CN6CCS(=O)(=O)CC6)cc5)c4)n3n2)cc(OC)c1OC | 14% | 5.79% | 3.49%
36 | CN1CCN(c2nsc3ccc(-c4ccc(NC(=O)Nc5cc(C(F)(F)F)ccc5F)cc4)cc23)CC1 | 5.16% | 1.74% | 2.12%
37 | Fc1ccc2[nH]c(-c3ccc(-c4ccc(CNCC5CCCO5)cc4)cc3)nc2c1 (stereo not given) | 12.4% | 11.2% | 7.73%
38 | COc1ccc(N(c2nc(-c3cc(Cl)ccc3Cl)cs2)C2CCNC2)cc1 (stereo not given) | 4.89% | 4.65% | 1.24%
39 | N#Cc1ccc(N(CCOc2ccc(Cl)c(F)c2)Cc2ccccc2C(F)(F)F)cc1C(F)(F)F | 3.18% | 0.42% | -1.25%
40 | COc1ccccc1CNc1ncc(-c2ccsc2)c(-c2nccs2)n1 | 0.14% | 0.8% | -0.05%
41 | Cc1ccc(OCC2CCN(c3ncc(C(=O)NCCCN4CCCC4=O)cc3Cl)CC2)cc1 | 1.15% | -1.22% | 0.72%
42 | CCCCOP(=O)(COc1ccc(CCN(CC(O)COc2cccc3[nH]c4ccccc4c23)CC(O)COc2cccc3[nH]c4ccccc4c23)cc1)C1CCCCC1 (stereo not given) | 3.64% | 0.57% | 0.82%
43 | O=C(C=Cc1ccc(Cl)c(Cl)c1)NCCCCCN1CCCC(CCCNC(=O)c2cccs2)C1 (stereo not given) | 6.06% | 3.58% | 5.16%
44 | O=C(Nc1ccccc1)N(Cc1ccc(-c2ccc(CNCc3ccc4c(c3)OCO4)cc2)cc1)C1CCN(Cc2ccccc2)CC1 | 0.62% | -0.02% | -6.42%
45 | CCN(CC)CCCNc1ncc2c(-c3ccc(NC(=O)Nc4cc(C(F)(F)F)ccc4F)c(F)c3)nn(C)c2n1 | -0.37% | -0.41% | -1.03%
46 | CC(C)C[C@H](NC(=O)c1cc2ccccc2s1)C(=O)N[C@H]1CCN(Cc2ccc(OCCCN(C)C)c(Cl)c2)C1 | 3.21% | 2.95% | 1.32%
47 | Cc1cc(NCCC(=O)NCCc2ccccc2)nc(NCCc2ccc(F)cc2)n1 | 2.76% | 3.87% | 2.22%
48 | Cc1cc(NC(=O)c2cccs2)ccc1OC1CCN(Cc2ccc(C#N)cc2)CC1 | -0.77% | 1.49% | -0.42%

Row | SMILES | inhibition [1] | inhibition [2] | inhibition [3]
49 | COc1ccccc1C(C)NCC(=O)Nc1cc(C(F)(F)F)ccc1Cl (stereo not given) | 1.79% | 3.31% | 0.58%
50 | N#Cc1ccc2[nH]cc(-c3cn4cc(SC5CCCC5)ccc4n3)c2c1 | 0.43% | 1.11% | 1.09%
51 | Nc1ncc(-c2ccsc2)c2ccc(-c3ccc4cn[nH]c4c3)cc12 | 3.11% | 1.38% | 5.29%
52 | Cc1cc(Nc2ncc(Cl)c(Nc3ccccc3C(N)=O)n2)n[nH]1 | -1.31% | 2.51% | 3.02%
53 | Cc1ccc(C2(CN3CCC(NC(=O)c4n[nH]cc4Cl)CC3)CCCCC2)cc1 | -1.34% | 0.31% | -0.37%
54 | CNCCNCc1ccc(-c2ccc(-c3nc4cc(F)ccc4[nH]3)cc2)cc1 | 0.55% | 0.64% | 0.13%
55 | N=C(N)Nc1nc(-c2ccc(NC(=O)Nc3cccc(-c4csc(NC(=N)N)n4)c3)cc2)cs1 | -0.61% | 0% | -0.17%
56 | CCOc1c(CNCCCNc2cc(O)c3ccccc3n2)cc(Br)cc1OC | 7.77% | 4.37% | 6.38%
57 | O=C(COc1cnc2ccccc2n1)Nc1ccccc1Sc1ccc(Cl)cc1 | 4.91% | 3.31% | 3.2%
58 | O=C(Nc1ccc(Cn2nc(Cl)c(N3CCCNCC3)cc2=O)cc1)Nc1ccc(-c2ccccc2)cc1 | 19.7% | 15.5% | 16.6%
59 | N=C(N)NC(=O)Nc1ccc(Cl)c([N+](=O)[O-])c1 | 0.49% | 0.63% | 0.37%
60 | O=C(NC(c1ccccc1)c1ccccc1)C(c1cc2ccccc2o1)N1CCN(C(c2ccccc2)c2ccccc2)CC1 (stereo not given) | 4.42% | 2.92% | 0.24%
61 | CCOC(=O)c1ccc(NC(=O)Nc2cccc(-c3cccc(-c4nc5cc(F)ccc5[nH]4)c3)c2)cc1 | 0.68% | 2.75% | 3.67%
62 | CC(CN1CCN(C)CC1)C(=O)Nc1cccc(-c2cccc(-c3nc4cc(F)ccc4[nH]3)c2)c1 (stereo not given) | 6.87% | 5.83% | 5.91%
63 | Cc1ccc(NC(=O)c2ccc(CN3CCCN(CC4CCCCC4)CC3)cc2)cc1C | 7.66% | 7.13% | 8.98%
64 | Cc1cc(CN2CC[C@H](NC(=O)c3ccc(Cl)c(Cl)c3)C2)ccc1OC1CCN(C)C1 (stereo not given in full) | -0.24% | 0.72% | -0.09%
65 | Cc1[nH]c(C)c(-c2ccc(OCCn3cnc(Cl)c3Cl)cc2)c(=O)c1Br | -1.35% | -0.56% | -0.52%
66 | C=C[C@]1(C)C[C@@H](OC(=O)CSC2CN3CCC2C3)[C@@]2(C)C3C(=O)CC[C@@]3(CC[C@H]2C)[C@@H](C)[C@@H]1O (stereo not given in full) | 72.8% | 73.2% | 59%
67 | CCn1c(-c2cc(C)on2)nc2cnc(Oc3ccc(C(=O)N4CC(=O)N(C)C4C(C)(C)C)cc3)cc21 (stereo not given) | -1.85% | 1.92% | 5.58%
68 | CS(=O)(=O)Nc1ccc2[nH]cc(C3CCN(CC4CCC(NC(=O)/C=C/c5ccc(Cl)c(Cl)c5)CC4)CC3)c2n1 (stereo not given) | 3.3% | 1.84% | 0.21%
69 | CCN(CC)c1nc(-c2ccccc2)cc(-c2ccccc2)c1C#N | 1.31% | 1.62% | -0.21%
70 | Cc1ccc(NC(=O)C(C)Sc2nnc(-c3ccccc3Br)[nH]2)cc1 (stereo not given) | -1.5% | -2.48% | -0.33%
